Experimental findings from PubChem BioAssay are described below.

The structures appear in SMILES notation. Calls of active or inactive are those of the source.

For experiment [1], the system named is Human papillomavirus type 1a protein E7 (residues 44-93). Kind of experiment: HPV1a E7 fragment binders on microarrays, primary screen, biochemical, small-molecule microarray, residues 44-93, 635 nm fluorescence (AID 1108).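 Also: E7 fragment applied at 1 µg/mL in TBST for 1 h at 4 C; score combines spot fluorescence with its signal to noise ratio.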 The settings on record: small-molecule microarray binding, fluorescence 635 nm; higher = more signal.
A short description of experiment [2]: modulators of HCV replicon luciferase signal, primary screen, HCV replication inhibitor project, Huh7 cells, luciferase reporter (AID 1109).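 Also: huh7 hepatoma cells harbouring a luciferase neomycin HCV replicon reporter; luciferase luminescence as measure of HCV replicon replication; test concentration not given here.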 The conditions noted are these: 48 h, higher = more signal.
Experiment [3] has as its target Left-right determination factor 2 (Homo sapiens) (UniProt O00292). The experiment in a line: LEFTY2 binders on small-molecule microarrays, primary screen, biochemical, small-molecule microarray, 635 nm fluorescence scan (AID 1110). The conditions noted are these: LEFTY2 binding, higher = more signal.
For experiment [4], the target named is Calmodulin-1 (Homo sapiens) (UniProt P0DP23). The experiment in a line: CALM1 binders on microarrays, EGTA buffer, profiling panel, biochemical, small-molecule microarray, Cy5-labelled CALM1 (AID 1111).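 Also: labelled calmodulin applied in Tris saline Tween buffer holding calcium plus EGTA and DTT.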 The conditions noted are these: Cy5-CALM1 binding fluorescence, higher = more signal.
Experiment [5] shares this target. Kind of experiment: calcium-bound CALM1 binders on microarrays, profiling panel, artefact control for SMM control-protein annotation, biochemical, small-molecule microarray, Cy5-labelled CALM1, plus calcium (AID 1112).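 Also: score merges spot fluorescence with signal to noise from triplicate slides.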 The conditions noted are these: Cy5-CALM1 binding fluorescence, higher = more signal.
Experiment [6] can be described thus: small-molecule microarray binders of probe aWnt5a, primary screen, biochemical, biotinylated probe, 635/667 nm fluorescence (AID 1113).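 Also: score merges 667 nm fluorescence intensity with signal-to-noise per printed feature.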 The settings on record: higher = more signal.
Experiment [7] can be described thus: small-molecule microarray binders of probe aShh, primary screen, biochemical, biotinylated probe, 635/667 nm fluorescence (AID 1114).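 Also: probe is biotin-labelled aShh protein from a stem cell growth factor screen; measures binding of labelled protein to compounds printed on the slide; score merges feature fluorescence at 667 nm with signal-to-noise.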 The settings on record: higher = more signal.
Experiment [8] in a line: small-molecule microarray binders of probe aNog, primary screen, biochemical, biotinylated probe, 635/667 nm fluorescence (AID 1115).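 Also: probe is biotinylated aNog protein used at 0.15 µg/mL for 1 h at 4 C; z-score combines 667 nm fluorescence of each spot with its signal to noise.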 The conditions noted are these: higher = more signal.
For experiment [9], the target named is Torsin-1A-interacting protein 1 (Homo sapiens) (UniProt Q5JTV8). The experiment in a line: LAP1 binders from COS7 cell lysate, primary screen, small-molecule microarray, 635/667 nm fluorescence (AID 1116). The settings on record: COS7-hLAP1 lysate binding, 635 nm fluorescence, higher = more signal.
Torsin-1A-interacting protein 1 (Homo sapiens), sequence (Q5JTV8 whole entry, looked up): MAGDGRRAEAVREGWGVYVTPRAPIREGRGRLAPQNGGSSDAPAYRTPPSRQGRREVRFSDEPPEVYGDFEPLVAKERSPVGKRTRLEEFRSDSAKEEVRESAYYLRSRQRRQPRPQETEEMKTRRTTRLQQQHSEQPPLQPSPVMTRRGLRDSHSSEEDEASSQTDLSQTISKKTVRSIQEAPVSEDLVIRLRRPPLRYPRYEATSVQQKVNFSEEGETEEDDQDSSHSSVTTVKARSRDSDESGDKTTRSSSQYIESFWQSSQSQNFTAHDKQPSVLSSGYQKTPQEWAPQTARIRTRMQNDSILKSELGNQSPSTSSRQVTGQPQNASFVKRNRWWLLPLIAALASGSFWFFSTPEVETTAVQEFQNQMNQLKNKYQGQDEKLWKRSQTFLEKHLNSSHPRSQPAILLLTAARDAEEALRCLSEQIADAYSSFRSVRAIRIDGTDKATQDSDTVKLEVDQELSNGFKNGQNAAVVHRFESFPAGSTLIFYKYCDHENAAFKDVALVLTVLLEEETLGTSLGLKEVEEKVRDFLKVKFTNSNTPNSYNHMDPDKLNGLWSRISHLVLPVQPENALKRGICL
Experiment [10] addresses Alpha-bungarotoxin (Bungarus multicinctus) (UniProt P60615). Kind of experiment: alpha-bungarotoxin binders on microarray, profiling panel, artefact control for SMM control protein annotation, biochemical, small-molecule microarray, Alexa647 label, 635/667 nm fluorescence (AID 1117). The settings on record: alpha-BTX-A647 binding fluorescence, higher = more signal.
The next experiment concerns the target Albumin (Bos taurus) (UniProt P02769). Kind of experiment: bovine serum albumin binders on microarray, profiling panel, artefact control for SMM control protein annotation, biochemical, small-molecule microarray, Alexa647 label, 635/667 nm fluorescence (AID 1118).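 Also: score merges 667 nm emission intensity and signal-to-noise per printed compound spot.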 The settings on record: BSA-A647 binding, fluorescence 635 nm, higher = more signal.
Experiment [11] is described as follows: small-molecule microarray binders of probe aXIP, primary screen, biochemical, NeuroSMM set, 635/667 nm fluorescence (AID 1119).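 Also: probe is the protein aXip251-270 applied at 1 µg/mL to compound-printed slides; binding of probe to printed compounds measured as 667 nm fluorescence plus signal to noise.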 The conditions noted are these: higher = more signal, called active from +8 up or from −8 down.
The nature of experiment [12]: small-molecule binders of probe aNOTCH3, primary screen, biochemical, small-molecule microarray, 635/667 nm fluorescence (AID 1120).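 Also: probe is a biotin-tagged antibody raised against NOTCH3 rather than NOTCH3 protein; score merges spot fluorescence near 667 nm with spot signal to noise.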 The settings on record: higher = more signal.
Experiment [13] in a line: small-molecule binders of probe aNOTCH2, primary screen, biochemical, small-molecule microarray, 635/667 nm fluorescence (AID 1121).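 Also: score merges feature fluorescence read at 667 nm with its signal to noise.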 The settings on record: higher = more signal.
Experiment [14] addresses Carbonic anhydrase 2 (Homo sapiens) (UniProt P00918). The experiment in a line: CAII small-molecule binders, profiling panel, biochemical, small-molecule microarray, Alexa647-labelled CAII (AID 1122). The settings on record: CAII-A647 binding fluorescence, higher = more signal.
Experiment [15] can be described thus: COS7 lysate on small-molecule microarray, probe aHis, 635 nm (AID 1123).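 Also: z-score combines 667nm fluorescence intensity with signal-to-noise per printed compound spot.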 The conditions noted are these: COS7 cell lysate, fluorescence, higher = more signal.
Experiment [16] can be described thus: compound binding in COS7 lysate, probe aLAP1, primary screen, cell lysate, small-molecule microarray (AID 1124).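 Also: lysate comes from COS7 cells expressing LAP1 and is applied at 0.3 µg/mL; score merges spot fluorescence near 667 nm with signal-to-noise over triplicate slides.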 The conditions noted are these: probe aLAP1, fluorescence, higher = more signal.
For another experiment, the system named is Sam68 (KHDRBS1). Kind of experiment: Sam68 small-molecule binders, primary screen, biochemical, small-molecule microarray, 635 nm fluorescence (AID 1125).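 Also: score merges 667 nm channel intensity with signal to noise over triplicate slides.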 The settings on record: small-molecule microarray binding, higher = more signal.
The subject of experiment [17] is Chordin-like protein 2 (CHRDL2). Kind of experiment: CHRDL2 small-molecule binders, primary screen, biochemical, small-molecule microarray, 635 nm fluorescence (AID 1126).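 Also: printed compound slides probed with Chrdl2 protein at 4 µg/mL for 1 h at 4 C; score merges 667 nm emission intensity with signal to noise over three replicate slides.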 The conditions noted are these: small-molecule microarray binding, fluorescence 635 nm; higher = more signal.
The target of experiment [18] is Concanavalin-A (Canavalia ensiformis) (UniProt P02866). Kind of experiment: ConA small-molecule binders, primary screen, artefact control for SMM control protein annotation, biochemical, small-molecule microarray, Alexa647 label, 635 nm (AID 1127).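 Also: z combines 667 nm emission intensity with signal-to-noise across three replicate slides.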 The conditions noted are these: ConA-A647 binding fluorescence, higher = more signal.
Concanavalin-A (Canavalia ensiformis), sequence (P02866 whole entry, looked up): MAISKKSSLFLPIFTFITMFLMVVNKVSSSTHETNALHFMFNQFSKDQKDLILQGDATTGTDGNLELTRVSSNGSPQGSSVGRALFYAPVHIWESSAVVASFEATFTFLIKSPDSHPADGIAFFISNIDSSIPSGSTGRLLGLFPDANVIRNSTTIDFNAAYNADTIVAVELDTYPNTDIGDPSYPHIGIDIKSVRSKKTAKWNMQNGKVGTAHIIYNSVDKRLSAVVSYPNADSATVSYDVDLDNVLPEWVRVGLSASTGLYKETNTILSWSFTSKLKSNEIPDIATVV

Alpha-bungarotoxin (Bungarus multicinctus), sequence (P60615 whole entry, looked up): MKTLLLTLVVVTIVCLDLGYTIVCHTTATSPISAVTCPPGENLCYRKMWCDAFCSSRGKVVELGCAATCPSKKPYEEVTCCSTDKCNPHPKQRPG
Albumin (Bos taurus), sequence (P02769 whole entry, looked up): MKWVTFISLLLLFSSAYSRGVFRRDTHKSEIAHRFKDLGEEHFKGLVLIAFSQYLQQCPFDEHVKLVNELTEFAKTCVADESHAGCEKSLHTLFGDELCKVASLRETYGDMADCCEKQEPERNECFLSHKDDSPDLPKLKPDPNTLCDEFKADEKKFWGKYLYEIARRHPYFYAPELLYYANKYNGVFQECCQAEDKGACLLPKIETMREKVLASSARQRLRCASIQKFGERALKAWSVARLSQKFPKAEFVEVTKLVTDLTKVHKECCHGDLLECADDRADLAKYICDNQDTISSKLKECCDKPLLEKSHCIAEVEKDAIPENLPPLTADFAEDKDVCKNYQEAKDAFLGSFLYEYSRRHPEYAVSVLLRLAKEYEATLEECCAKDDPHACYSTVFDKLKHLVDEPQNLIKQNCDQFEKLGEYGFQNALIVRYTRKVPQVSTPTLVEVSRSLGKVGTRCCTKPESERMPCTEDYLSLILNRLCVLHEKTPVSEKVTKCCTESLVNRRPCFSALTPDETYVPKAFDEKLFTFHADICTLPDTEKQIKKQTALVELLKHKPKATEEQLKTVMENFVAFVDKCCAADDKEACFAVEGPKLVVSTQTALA
Left-right determination factor 2 (Homo sapiens), sequence (O00292 whole entry, looked up): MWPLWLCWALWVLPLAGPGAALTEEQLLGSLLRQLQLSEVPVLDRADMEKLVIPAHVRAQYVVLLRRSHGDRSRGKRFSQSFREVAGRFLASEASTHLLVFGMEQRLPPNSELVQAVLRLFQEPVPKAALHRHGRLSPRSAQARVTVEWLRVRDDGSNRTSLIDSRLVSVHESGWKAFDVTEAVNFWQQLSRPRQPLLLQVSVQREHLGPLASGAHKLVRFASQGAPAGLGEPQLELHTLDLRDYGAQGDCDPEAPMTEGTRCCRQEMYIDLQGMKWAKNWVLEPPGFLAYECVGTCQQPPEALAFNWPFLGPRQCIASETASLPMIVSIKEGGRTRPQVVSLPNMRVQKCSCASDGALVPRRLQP

`CCOC(=O)C1=CC[C@@H](c2ccccc2)N(S(=O)(=O)c2ccc(C)cc2)[C@H]1c1ccc(C#N)cc1`: the composite z-score in experiment [1] was 1.2; in experiment [3], -0.266; in experiment [4] it was 1.95; in experiment [5], 1; in experiment [6] it was -0.0236; in experiment [7] it was 0.385. Moreover, the composite z-score in experiment [8] was 0.621; in experiment [9], 1.48; in experiment [10], 1.84; in the experiment with Albumin (Bos taurus) it was 0.801; in experiment [12], 0.116; in experiment [13], -0.0158. Besides, the composite z-score was 0.356 in [14]; 1.56 in [15]; 0.791 in [16]; 1.33 with Sam68 (KHDRBS1); -1.25 in [17]; 1.12 in experiment [18]. In addition, in experiment [2], the z-score was -2.11. Besides, the composite Z-score in experiment [11] was 0.662 (inactive).
`CCOC(=O)C1=CC[C@@H](c2cccc(Cl)c2)N(S(=O)(=O)c2ccc(C)cc2)[C@H]1c1ccc(C#N)cc1`: the composite z-score in [1] was found to be 1.41; in [3], 0.838; in experiment [4] it was 1.55; in experiment [5] it was 0.736; in [6] it was 0.0266; in experiment [7], 0.0638. The composite z-score in experiment [8] came out at 0.978; in [9], 1.32; in experiment [10] it was 1.39; with Albumin (Bos taurus) it was 1.01; in experiment [12], 0.159; in experiment [13], 0.0747. Besides, the composite z-score in [14] was 0.728; in experiment [15], 2.86; in experiment [16], 0.668; in the experiment with Sam68 (KHDRBS1) it was 1.29; in [17] it was -0.0727; in experiment [18] it was 1.11. Also, in [2], the z-score is -1.95. The composite Z-score in experiment [11] is 0.272 (inactive).
For the molecule `COCCOC(=O)N1C(=O)[C@@]2(c3cc(C#Cc4ccc(OC)cc4)ccc31)[C@H](c1ccc(O)cc1)N1[C@H](c3ccccc3)[C@H](c3ccccc3)OC(=O)[C@H]1[C@@H]2C(=O)N1CCN(c2ncccn2)CC1`, the composite z-score is 1.37 in experiment [1]; 0.224 in experiment [3]; 0.966 in experiment [4]; 0.361 in experiment [5]; -0.0846 in [6]; -0.441 in experiment [7]. Further, the composite z-score in experiment [8] was -0.124; in experiment [9], 0.596; in experiment [10], 0.829; in the experiment with Albumin (Bos taurus) it was 0.303; in [12], 0.0486; in experiment [13], -0.0956. In addition, the composite z-score in [14] was 0.395; in experiment [15], 1.48; in experiment [16], 0.406; in the experiment on Sam68 (KHDRBS1), 1.2; in experiment [17], -0.126; in [18], 0.657. In experiment [2], the z-score is -1.05. In addition, in experiment [11], the composite Z-score was -0.321 (inactive).
On to `CC1(C)C(=O)C(c2ccccc2)=C2CN3C(=O)N(CCc4ccccc4)C(=O)C3(Cc3ccccc3)C=C21` (stereo not given), for which the composite z-score is 1.03 in experiment [1]; -0.0283 in [3]; 1.03 in experiment [4]; 0.9 in [5]; 0.0633 in experiment [6]; 0.375 in experiment [7]. Moreover, the composite z-score in [8] is 0.578; in [9] it was -0.0882; in [10] it was 1.68; with Albumin (Bos taurus), 0.775; in [12] it was 0.351; in [13] it was 0.121. The composite z-score in [14] was 0.644; in experiment [15], 1.16; in experiment [16], -0.0857; with Sam68 (KHDRBS1), 0.516; in experiment [17], -0.888; in [18], 0.444. For the same molecule, the z-score in experiment [2] was -1.58. Moreover, the composite Z-score in [11] is 0.274 (inactive).
As to `C=CCNC(=O)[C@H]1[C@@H]2C(=O)O[C@@H](c3ccccc3)[C@@H](c3ccccc3)N2[C@@H](c2ccc(OCCO)cc2)[C@]12C(=O)N(C(=O)OCCOC)c1ccc(C#CC3(O)CCCCCC3)cc12`, the composite z-score was 1.18 in experiment [1]; 1.2 in experiment [3]; 0.494 in [4]; -0.12 in experiment [5]; 0.0342 in experiment [6]; -0.0035 in [7]. The composite z-score in experiment [8] is 1.7; in experiment [9] it was 1.07; in experiment [10], 1.52; with Albumin (Bos taurus) it was -1.02; in experiment [12], 0.373; in experiment [13], 0.308. Further, the composite z-score in experiment [14] came to 0.615; in experiment [15], 1.9; in experiment [16], 1.5; in the experiment with Sam68 (KHDRBS1) it was 1.3; in [17] it was 1.1; in [18], 1.07. Further, the z-score in experiment [2] was -2.07. Further, the composite Z-score in [11] is -0.586 (inactive).
For `C=C(C(=O)CC[C@@H](OC(C)=O)c1ccc(OCCO)cc1)C(C)C`, the composite z-score in experiment [1] was 0.522; in experiment [3], -0.384; in experiment [4] it was -0.43; in experiment [5], -0.908; in experiment [6] it was 0.117; in [7], -0.0866. Besides, the composite z-score in experiment [8] was 0.365; in experiment [9], 0.159; in experiment [10], 0.227; with Albumin (Bos taurus) it was 0.773; in experiment [12], -0.122; in experiment [13] it was -0.0908. Besides, the composite z-score in experiment [14] is 0.76; in experiment [15] it was 1.57; in experiment [16], -0.773; in the experiment with Sam68 (KHDRBS1) it was 0.135; in experiment [17] it was 0.0246; in experiment [18], 0.187. For the same molecule, the z-score in experiment [2] was -1.88. In addition, the composite Z-score in [11] is 0.154 (inactive).
